Among all 360,000 compounds or so, about 4,500 (1.2%) were called active. Only a selection was taken, and actives are over-represented in it overall. Unmarked numbers belong to inactive results. Cut-off read from the data, not from the text of the source: active = inhibition above about 30%; inactive = the rest.
Assay: GDH-TPI coupling enzyme inhibitors, primary screen, artefact control for M. tuberculosis FBA inhibitor project, biochemical, absorbance, full deck (AID 588335);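 note: 0% = DMSO wells and 100% = wells lacking the enzyme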
Conditions: GDH-TPI coupled enzyme counterscreen, NADH absorbance; at 4.8 µM; hits give high values

Q: Which inhibition does the source give for `Cc1nc(-c2ccc(Cl)cc2)sc1C(=O)CBr` here?
A: The inhibition was 22.6%.

Q: With `CCOc1ccc2ccccc2c1/C=N/NC(=O)c1c(C)cc(C)[nH]c1=O` as the molecule, how does the inhibition read?
A: Its inhibition is 11.8%.

Q: Which inhibition does the source give for `CCc1ccc(-n2c(SCc3cc(=O)n4cc(Br)ccc4n3)nc3[nH]ncc3c2=O)cc1` here?
A: Its inhibition is 24%.

Q: For `CCN(CC)c1ccc(/C=N/NC(=O)CNC(=O)c2cccnc2)cc1`, which inhibition is on record?
A: Its inhibition is 33.1% (active).

Q: For `C/C(=C\C(=O)c1cccnc1)Nc1ccc(C)c(C)c1`, which inhibition is on record?
A: Its inhibition is 31.1% (active).

Q: For `c1ccc2[nH]c(-c3nc4ccccc4[nH]3)nc2c1`, which inhibition is on record?
A: The inhibition was 36.1% (active).

Q: For `CCCNC(=O)N1CCC(c2ccc3c(c2)OCO3)CC1`, which inhibition is on record?
A: The inhibition was -5.17%.

Q: Which inhibition does the source give for `O=C(NCCCN1CCCCCC1)c1ccc(N2CCCC2=O)cc1` here?
A: Its inhibition is 3.81%.

Q: With `C=CCN1C(=O)C(Cc2cccc(Cl)c2)S/C1=N/N=C/c1ccco1` (configuration not stated) as the molecule, how does the inhibition read?
A: The inhibition was 17.9%.

Q: With `COCCn1c(C)cc(C(=O)CN2c3cccc4cccc(c34)S2(=O)=O)c1C` as the molecule, how does the inhibition read?
A: Its inhibition is 3.51%.

Q: With `FC(F)(F)c1ccc2c3n(nc2c1)CCN=C3c1ccc(Cl)cc1` as the molecule, how does the inhibition read?
A: Its inhibition is 9.17%.

Q: For `CN(CC1CCCO1)S(=O)(=O)c1ccc(C(=O)Nc2ccc(F)cc2)cc1` (configuration not stated), which inhibition is on record?
A: The inhibition was 4.12%.

Q: For `CCn1cc(/C=C(\NC(=O)c2ccc(C)cc2)C(=O)NCCN2CCOCC2)c2ccccc21`, which inhibition is on record?
A: Its inhibition is 40.6% (active).

Q: Which inhibition does the source give for `Cc1c(C)c2c(OCC(=O)NCCCO)cc3c(c2oc1=O)CCC(C)(C)O3` here?
A: Its inhibition is 15%.

Q: Which inhibition does the source give for `Cn1c2ccccc2c2cc(/C=C(\NC(=O)c3ccccc3)C(=O)NCC(=O)O)ccc21` here?
A: Its inhibition is 35.1% (active).

Q: For `O=C1C(=O)N(CCN2CCOCC2)C(c2cccc(Cl)c2)/C1=C(/O)c1ccc2c(c1)OCO2` (configuration not stated), which inhibition is on record?
A: Its inhibition is 17.7%.

Q: For `Cc1ccc(S(=O)(=O)N2CCCCC2)cc1C(=O)N1CCN(CCO)CC1`, which inhibition is on record?
A: The inhibition was -15.1%.

Q: For `CC(C)NC(=O)C(c1ccc(F)cc1)N(C(=O)CCC(=O)Nc1ccccn1)c1ccccc1F` (configuration not stated), which inhibition is on record?
A: The inhibition was 3.77%.

Q: With `Cc1csc(CN(C)C(=O)CC2C(=O)NCCN2CC(C)(C)C)n1` (configuration not stated) as the molecule, how does the inhibition read?
A: Its inhibition is -0.64%.

Q: For `Cc1cc(C)cc(C(=O)NCC(=O)OCC(=O)N2CCCCC2)c1`, which inhibition is on record?
A: The inhibition was -3.76%.

Q: For `COc1ccccc1CCNC(=O)CN1C(=O)NC2(CCCC2)C1=O`, which inhibition is on record?
A: The inhibition was 7.91%.

Q: Which inhibition does the source give for `CC1(c2ccc(Cl)cc2Cl)NC(=O)N(CC(=O)Nc2cccnc2Cl)C1=O` (configuration not stated) here?
A: Its inhibition is 0%.

Q: With `CCc1nnc(NC(=O)c2cc(S(=O)(=O)N3CCN(CC)CC3)ccc2Cl)s1` as the molecule, how does the inhibition read?
A: Its inhibition is 7.27%.

Q: With `NC(=O)CC(NC(=O)Cc1ccc(Br)cc1)c1ccc(NC2CC3CCC2C3)c([N+](=O)[O-])c1` (configuration not stated) as the molecule, how does the inhibition read?
A: Its inhibition is -1.99%.

Q: For `COc1cc(OC)cc(-c2c(-c3cccs3)c3cc(-c4ccc(OC)nc4)ccc3n2C)c1`, which inhibition is on record?
A: Its inhibition is 23.8%.

Q: Which inhibition does the source give for `C/C(=N\NC(=O)c1cc(-c2ccc(O)cc2)nc2ccccc12)c1cccnc1` here?
A: The inhibition was 30.9% (active).

Q: With `COc1cc(/C=C(/NC(=O)c2ccccc2)C(=O)Nc2cccc(O)c2)c([N+](=O)[O-])cc1OC` as the molecule, how does the inhibition read?
A: The inhibition was 11.6%.

Q: For `COc1cccc(C(=O)Nc2ccc3nc4n(c(=O)c3c2)CCCCC4)c1`, which inhibition is on record?
A: The inhibition was 13.4%.

Q: With `COc1ccc(C2=NS(=O)(=O)N(C)C(C(=O)NC(C)c3ccccc3)=C2)cc1` (configuration not stated) as the molecule, how does the inhibition read?
A: Its inhibition is 23.1%.

Q: For `O=C(Nc1ccc(C(=O)O)cc1)/C(=C\c1ccccc1)NC(=O)c1ccc(Br)cc1`, which inhibition is on record?
A: Its inhibition is -8.77%.

Q: With `O=C(/C=C/c1ccco1)Nc1ccc(Oc2ccccc2)cc1` as the molecule, how does the inhibition read?
A: The inhibition was 38% (active).

Q: Which inhibition does the source give for `CCOc1ccc2[nH]c(=O)c(CN(CCCO)C(C)=O)cc2c1` here?
A: The inhibition was 10.1%.

Q: For `CC(NC(=O)C(=O)N/N=C/c1ccc(Cl)cc1)c1ccccc1` (configuration not stated), which inhibition is on record?
A: Its inhibition is -6.35%.

Q: Which inhibition does the source give for `O=C(C[C@H]1C(=O)N(c2ccc(F)c(F)c2)C[C@@H]1Cc1ccccc1)Nc1ccccc1` here?
A: The inhibition was -1.2%.

Q: Which inhibition does the source give for `COc1ccccc1/C=C/C(=O)NC(=S)N1CCOCC1` here?
A: Its inhibition is 18.2%.

Q: Which inhibition does the source give for `CCOc1ccc(C(C(=O)NCCOC)N(CCOC)C(=O)CCC(=O)Nc2ccccn2)cc1` (configuration not stated) here?
A: Its inhibition is 5.17%.

Q: For `CSc1ccccc1NC(=O)CN(C)CC(=O)Nc1cccc(Br)c1`, which inhibition is on record?
A: Its inhibition is -2.5%.

Q: With `O=C(CSc1ccc(/C=N/NC(=O)c2cccc(F)c2)o1)Nc1ccccc1` as the molecule, how does the inhibition read?
A: Its inhibition is 33.1% (active).

Q: With `CNC(=S)N/N=C/c1cn(Cc2ccc(C)cc2)c2ccccc12` as the molecule, how does the inhibition read?
A: The inhibition was 37% (active).

Q: Which inhibition does the source give for `COc1ccc(CCC(=O)N2CCN(S(=O)(=O)c3ccc(OC)cc3)CC2)cc1` here?
A: Its inhibition is 1.81%.

Q: For `CCOC(=O)c1c(C)[nH]c(C)c1C(=O)CSc1nc(N)cc(N)n1`, which inhibition is on record?
A: The inhibition was 5.66%.

Q: Which inhibition does the source give for `Cc1cc[n+](-c2[nH]c(=O)sc2/C=N/NC(=O)c2ccccc2[O-])cc1C` here?
A: The inhibition was 30.5%.

Q: With `COc1ccc(C2=Nn3c(nnc3-c3ccccc3OC)SC2)cc1OC1CCCC1` as the molecule, how does the inhibition read?
A: The inhibition was 31.1% (active).

Q: For `COc1ccc2c(c1)C(=O)CC(c1ccccc1)O2` (configuration not stated), which inhibition is on record?
A: The inhibition was 0.86%.

Q: With `O=C1C(=O)N(CCCN2CCOCC2)C(c2ccc([N+](=O)[O-])cc2)/C1=C(\O)c1ccc2c(c1)OCCO2` (configuration not stated) as the molecule, how does the inhibition read?
A: Its inhibition is 33.9% (active).

Q: Which inhibition does the source give for `Nc1cc(C(=O)N2CCN(c3ccccc3Cl)CC2)ccc1N1CC2CC(C1)c1cccc(=O)n1C2` (configuration not stated) here?
A: The inhibition was 8.04%.

Q: For `Cc1ccc(-n2nc3c(c2NC(=O)CCC2CCCCC2)CS(=O)C3)cc1` (configuration not stated), which inhibition is on record?
A: The inhibition was -6.57%.

Q: For `Cc1ccc(NC(=O)C2CCN(S(=O)(=O)c3ccc4c(c3)NC(=O)CO4)CC2)cc1C`, which inhibition is on record?
A: Its inhibition is -3.15%.

Q: For `Cc1noc(C)c1CSc1nc2cc(S(=O)(=O)N3CCOCC3)ccc2o1`, which inhibition is on record?
A: The inhibition was 0%.

Q: Which inhibition does the source give for `COc1ccc(NC(=O)CCCNC(=O)Cn2cnc3sc4c(c3c2=O)CCCC4)cc1OC` here?
A: Its inhibition is 4.67%.

Q: With `O=C(Nc1ccccc1C(=O)O)c1cc(S(=O)(=O)N2CCCCC2)cs1` as the molecule, how does the inhibition read?
A: Its inhibition is -4.43%.

Q: With `O=C1CC(C(=O)O)NC(=S)N1` (configuration not stated) as the molecule, how does the inhibition read?
A: The inhibition was -5.96%.

Q: Which inhibition does the source give for `Cc1ccc(-c2nc3ccccc3[nH]c2=O)cc1` here?
A: The inhibition was 32.1% (active).

Q: With `N#C/C(C(=S)Nc1ccccc1)=C1/NN=C(N2CCOCC2)N1c1ccccc1` as the molecule, how does the inhibition read?
A: Its inhibition is 6.29%.

Q: With `CN(C(=O)CCNC(=O)Cn1ccc2ccccc2c1=O)c1ccc(Br)cc1` as the molecule, how does the inhibition read?
A: Its inhibition is 1.56%.

Q: With `Cc1ccccc1CCNC(=O)C1CCC(=O)N(Cc2ccc(Cl)cc2)C1` (configuration not stated) as the molecule, how does the inhibition read?
A: The inhibition was -2.1%.

Q: For `COC(=O)c1cnn2c(C(F)(F)F)cc(-c3ccco3)nc12`, which inhibition is on record?
A: The inhibition was 16.7%.

Q: For `COc1ccc([C@H]2CC(=O)C=C(c3ccc(C)cc3)C2)cc1`, which inhibition is on record?
A: Its inhibition is 13.4%.

Q: Which inhibition does the source give for `O=C(NC1CCCCC1)C1CCC(CNS(=O)(=O)c2ccccc2)CC1` (configuration not stated) here?
A: The inhibition was -8.09%.

Q: With `O=C(CCNC(=O)c1ccccc1Cl)NN=Cc1ccco1` as the molecule, how does the inhibition read?
A: Its inhibition is 10.8%.

Q: Which inhibition does the source give for `CC1C(=O)Nc2ccccc2N1C(=O)c1c(F)cccc1F` (configuration not stated) here?
A: Its inhibition is -1.38%.

Q: For `Cc1cccc(NC(=O)/C=C/c2ccc3c(c2)OCO3)n1`, which inhibition is on record?
A: The inhibition was 28.3%.

— PubChem BioAssay AID588335 (The Scripps Research Institute Molecular Screening Center, 2011)
